This is a sample that favours compounds with a hit; in the whole collection about 2.9% have one here.
SKN-1 block = suppressors of acrylamide-induced Pgst-4::GFP reporter in worms, primary screen, SKN-1 inhibitor project, whole organism, uHTS, GFP/RFP fluorescence ratio, strain VP596. actives 0.49% (n = 360,000). C. elegans VP596 Pgst-4::GFP/RFP ratio, 24 h. AID 624304, 2012. inhibition, % at 21.8 µM;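 active = interference check ratio from 0.5 to 1.5 plus GFP to RFP signal ratio inhibition reaching or exceeding a fixed threshold, cut at about 30% in these data, passing the limit was not always enough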
EP2 mod = EP2 receptor modulators, cAMP readout, primary screen, cell-based, HTRF cAMP, PGE2 stimulation | Prostaglandin E2 receptor EP2 subtype (Homo sapiens), P43116 | induction, % at 25 µM | actives 0.83% (n = 260,000) | EP2-expressing cells, cAMP HTRF FRET, PGE2 co-stimulation | AID 940, 2007;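 active = compounds whose cAMP rise, as percent of the full-agonist control response, exceeds 60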;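 also: rat C6 glioma line stably carrying human EP2 under a CMV promoter; the protocol text gives 20 µM as final concentration; 100% = response of wells given 1 µM PGE2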
RAM inhibit = inhibitors of the yeast RAM network, primary screen, dse1pr::URA3 reporter, 5-FOA selection | S. cerevisiae dse1pr::URA3 reporter, 5-FOA growth OD615, 2 d; analog-sensitive cbk1-as2 kinase mutant strain | inhibition, % at 50 µM | actives 1.8% (n = 190,000) | AID 868, 2007;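 active = inhibition above a set limit, 3 SD over mean compound inhibition, cut at about 8.4% in these data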;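 also: 0% = DMSO-only wells with no growth and 100% = 10 µM 1-NA-PP1 full growth; inhibition rescues growth on 5-FOA so higher OD means more RAM inhibition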
PG9 Ab binder = binders of HIV-1 gp120 antibody PG9, primary screen, biochemical, TR-FRET | TR-FRET gp120-PG9 antibody binding | HIV-1 gp120 / PG9 antibody interaction | inhibition, % at 6.7 µM | actives 0.43% (n = 360,000); in the data active = inhibition above about 8.5%
NR1D1 modulator = modulators of Rev-erb alpha DNA binding, primary screen, biochemical, FITC-DNA, fluorescence polarization, uHTS | Rev-erbα–FITC-DNA binding, 90 min | activity, % at 10 µM | actives 0.79% (n = 370,000);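 active = activity above about 14%, limit read from the data; passing the limit was not always enough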;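 also: 0% = DMSO wells with 35 nM protein and 100% = DMSO wells with 750 nM protein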
Target sequence (P20393 whole entry, looked up): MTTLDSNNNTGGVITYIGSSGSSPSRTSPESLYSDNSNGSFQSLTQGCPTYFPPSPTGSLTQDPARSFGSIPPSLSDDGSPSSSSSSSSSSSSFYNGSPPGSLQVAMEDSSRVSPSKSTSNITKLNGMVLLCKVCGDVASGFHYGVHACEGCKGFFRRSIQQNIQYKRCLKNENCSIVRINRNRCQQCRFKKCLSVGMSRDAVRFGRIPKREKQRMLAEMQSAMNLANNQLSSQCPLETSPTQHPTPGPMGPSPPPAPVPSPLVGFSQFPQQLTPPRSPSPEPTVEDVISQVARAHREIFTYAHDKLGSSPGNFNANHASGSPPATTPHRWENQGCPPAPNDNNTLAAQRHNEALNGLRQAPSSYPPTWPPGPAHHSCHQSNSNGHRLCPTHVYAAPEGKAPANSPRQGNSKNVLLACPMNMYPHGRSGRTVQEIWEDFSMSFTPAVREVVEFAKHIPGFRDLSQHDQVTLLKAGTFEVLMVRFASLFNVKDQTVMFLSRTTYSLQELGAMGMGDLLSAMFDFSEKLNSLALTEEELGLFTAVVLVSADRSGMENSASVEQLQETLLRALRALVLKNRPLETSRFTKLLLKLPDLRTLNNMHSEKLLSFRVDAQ
PGE2 EP2 inh = human EP2 receptor antagonists, primary screen, TR-FRET cAMP, C6 glioma cells | Prostaglandin E2 receptor EP2 subtype (Homo sapiens), P43116 | C6 glioma cells expressing human EP2; cells stimulated with saturating PGE2 | inhibition, % at 25 µM | actives 0.52% (n = 260,000);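 active = percent inhibition above 40 after rounding to a whole number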;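 also: rat C6 glioma host cells with rolipram phosphodiesterase inhibitor present; the protocol text gives 20 µM as final concentration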
* marks the source's active call; other numbers are inactive results; x = no result shown; ! = repeats disagree.

SMILES | SKN-1 block | EP2 mod | RAM inhibit | PG9 Ab binder | NR1D1 modulator | PGE2 EP2 inh
C=CCn1c(SCC(=O)c2cc(C)n(CCOC)c2C)nc2sc(C)c(C)c2c1=O | 10.1 | -38.8 | 5.7 | -0.1 | 2.9 | 42.2*
Cc1ccc(NC(=O)c2cc(-c3ccco3)on2)cc1C | 36.1* | -24.7 | 5.3 | 1.7 | -0.9 | 8.8
COC(=O)[C@@]1(Cc2ccc(F)cc2)[C@H]2c3cc(C(=O)N(C)C)n(CCc4ccc(OC)c(Br)c4)c3C[C@H]2CN1C(=O)c1ccccc1 | 1.5 | 32.0 | 8.7* | 1.7 | 6.2 | x
O=C(COc1ccc(Br)cc1Cl)NC(=O)NCc1ccccc1 | -2.4 | -10.4 | 8.8* | -2.4 | -0.1 | 5.2
CC1(C)N=C(N)N=C(N)N1c1cccc(OCc2cccc(N)c2)c1 | x | -2.4 | x | x | x | 53.9*
O=c1ccc2cc3c4c(c2o1)CCCN4CCC3 | -0.7 | -51.0 | 1.6 | -5.8 | -1.9 | 7.1
Cc1ccc2[nH]c(=O)c(C(c3nnnn3C(C)(C)C)N(Cc3ccco3)CC3CCCO3)cc2c1 (configuration not stated) | 15.7 | 13.3 | 1.2 | -0.4 | -2.3 | 8.6
Cc1cccc(-c2nnc(SCC(=O)Nc3nnc(C)s3)n2C)c1 | x | -4.2 | x | x | x | 13.6
CCN1C(=O)c2cccc3c(S(=O)(=O)O)ccc1c23 | x | -14.4 | x | x | x | 7.6
COc1cccc(/C=C/C(=C2/C(=O)N(c3ccccc3)N=C2C)c2ccc(Br)cc2)c1OC | 6.1 | 13.7 | 8.7* | x | x | 2.9
CC1CCc2nc(NC(=O)CN3CCN(Cc4ccc5c(c4)OCO5)CC3)sc2C1 (configuration not stated) | -0.7 | -9.8 | 0.7 | 0.5 | 1.3 | 2.3
O=C1CCc2cc(S(=O)(=O)NC3(c4ccccc4)CCCC3)ccc2N1 | x | -58.8 | x | x | x | 4.9
COC(=O)c1cn(-c2ccccc2)c(C)c1C(=O)OC | 1.3 | -11.8 | -0.6 | -0.1 | 3.3 | 14.4
COC(=O)c1nn(-c2cccc(C(F)(F)F)c2)c(=O)cc1Sc1ccccn1 | 8.6 | 11.4 | 2.4 | 8.7* | -1.2 | 4.6
COc1ccc(/C=C(/NC(=O)c2ccc(OC)cc2)C(=O)NCCc2c[nH]c3ccccc23)cc1 | 10.3 | -12.7 | 8.5* | -0.5 | -4.0 | 13.8
O=C(/C=C/Nc1ccc(F)c(Cl)c1)c1ccco1 | 75.4* | -49.6 | 0.4 | 1.6 | -7.1 | 24.6
Cc1ccc(C)c2[nH]c(=O)c(C(c3nnnn3CCc3ccccc3)N3CCCCC3)cc12 (configuration not stated) | x | 84.6* | x | x | x | 10.8
CCN(CC(=O)NCCc1ccc(F)cc1)Cc1nc2ccccc2c(=O)[nH]1 | -4.1 | 18.5 | x | -1.5 | 2.2 | 3.7
COC(=O)Cn1cnc2c(cnn2-c2ccc(OC)cc2)c1=O | 21.6 | x | x | -0.8 | -2.9 | x
CN(C)S(=O)(=O)c1cc(NC(=O)COC(=O)Cc2cccc3ccccc23)ccc1Cl | -5.2 | -14.1 | 8.7* | -1.5 | 4.7 | 6.2
Cc1cccc2cc3c(nc12)OCC(=O)N(Cc1ccccc1Cl)C3 | x | -82.2 | x | x | x | x
Nc1ccc(-c2nc3ccc(C(=O)O)cc3s2)cc1 | 1.0 | -19.3 | 9.1* | -0.8 | -8.1 | 7.4
CCc1ccc2[nH]c(=O)c(C(c3nnnn3C(C)(C)C)N(Cc3ccco3)CC3CCCO3)cc2c1 (configuration not stated) | x | 66.0* | x | x | x | 10.2
COc1cccc(C2N(c3ccccc3)CCN2c2ccccc2)c1OC | -4.9 | 64.3* | 0.6 | -0.4 | 3.4 | 3.0
CCCCOc1ccc(/C(O)=C2/C(=O)C(=O)N(Cc3cccnc3)C2c2ccncc2)c(C)c1 (configuration not stated) | -5.1 | 61.4* | 0.8 | 6.5 | 0.8 | 20.1
SMILES | SKN-1 block | EP2 mod | RAM inhibit | PG9 Ab binder | NR1D1 modulator | PGE2 EP2 inh
COc1cc(/C=C2/SC(=S)N(Cc3ccccc3)C2=O)ccc1OCC(=O)O | -4.1 | x | x | -2.9 | 1.6 | x
Cc1occc1-c1nnc(SCC(=O)Nc2ccc(N(C)C)cc2)n1Cc1ccco1 | x | -5.3 | x | x | x | 13.9
CCCC(c1nnnn1C1CCCCC1)N(Cc1ccco1)Cc1cc2cc(C)c(C)cc2[nH]c1=O (configuration not stated) | x | 71.8* | x | x | x | 8.5
COCCN1C(=O)C(O)=C(C(=O)c2cccs2)C1c1ccc(OC)c(OC)c1 (configuration not stated) | x | 0.5 | x | x | x | 13.8
COc1ccc2nc(SCC(=O)Nc3ccc(C)cc3C)c(C#N)cc2c1 | x | 13.7 | x | x | x | 29.4
Cc1ccc(S(=O)(=O)C/N=C(/NC(=S)N(c2ccccc2)c2ccccc2)c2ccccc2)cc1 | -4.4 | 61.3* | 1.3 | -0.3 | 2.4 | 0.8
O=c1c2c3nc4ccccc4nc3n(CC3CCCO3)c2ncn1CCc1ccccc1 (configuration not stated) | 12.5 | -3.9 | 5.0 | -1.6 | -9.9 | 11.7
CCCOC(=O)Cn1cnc2sc(C(=O)Nc3ccccc3OC)c(C)c2c1=O | x | 15.0 | x | x | x | 20.0
CCOc1ccccc1C(=O)Nc1nc2c(s1)C(=O)CC(C)(C)C2 | x | -21.9 | x | x | x | 69.1*
O=S(=O)([O-])CCc1cccc[n+]1CC(O)CO (configuration not stated) | x | -9.5 | x | x | x | 16.3
COC(=O)CN1C(=S)N(Cc2ccccc2)C(=O)C1CC(=O)Nc1ccc(Br)cc1 (configuration not stated) | 38.8* | 16.4 | 5.9 | 1.1 | 10.9 | 10.5
CCOC(=O)C1=CN(C)CCC1=O | 0.8 | x | x | -0.3 | 0.8 | x
CCn1c(N2CCC(C(=O)NCc3cc(OC)cc(OC)c3)CC2)nc2ccccc21 | x | -49.5 | x | x | x | x
CCn1ncc(C(=O)N2C[C@H](C(=O)OC)[C@@H](c3ccc(F)cc3)C2)c1C | x | -26.4 | x | x | x | x
CCN(CC)C(=O)Cc1c(OC)ccc2cc(Br)ccc12 | 1.2 | -3.0 | 0.2 | 3.0 | 2.6 | 9.0
COC(=O)C1=CC(C(=O)c2cccs2)=NN(c2ccc(OC)cc2)C1C(=O)OC (configuration not stated) | 30.7 | 63.0* | 1.5 | -3.0 | 15.3 | 10.3
CCC(C(=O)OCC(=O)Nc1ccc(SC(F)F)cc1)c1ccccc1 (configuration not stated) | 14.6 | 24.5 | 8.4* | -4.8 | 6.2 | 7.5
Cc1cccc2cc(CN(Cc3ccccc3)C(=O)C3CC3)c3nnnn3c12 | x | 1.5 | x | x | x | 9.8
O=C(O)C1C(c2ccccc2)C(C(=O)OCc2ccco2)C1c1ccccc1 (configuration not stated) | -18.6 | 14.6 | 0.2 | 0.7 | 3.1 | 7.8
CCOc1ccc(/C=N/OCC(=O)NC(c2ccccc2)c2ccccc2)cc1 | 16.0 | 20.8 | 10.5* | -0.4 | 2.1 | 4.9
CC(C)c1nc2ccc(Br)cn2c1NC1CCCC1 | -7.9 | 64.9* | 0.7 | -2.5 | 4.7 | 0.2
CCC(C(=O)OCC(=O)Nc1ccc(F)cc1)c1ccccc1 (configuration not stated) | 10.4 | x | x | 0.6 | 2.0 | x
CCc1cccc(CC)c1NS(=O)(=O)c1cccs1 | x | 36.3 | x | x | x | 9.2
CCOC(=O)N1CCN(c2cc(NCCC(=O)O)c3c4c(onc24)-c2ccccc2C3=O)CC1 | 36.9 | 0.4 | 9.4* | x | x | x

Compound activity from PubChem BioAssay.
